MgrA-DNA mod = modulators of Staphylococcus aureus MgrA DNA binding | fluorescence polarization | inhibition, % (concentration not given with the values) | 0.13% of 84,000 active | AID 602314; in the data active means inhibition above about 30%, passing the limit was not always enough;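 further: 0% = protein plus DNA without compound and 100% = DNA alone without protein; higher means less MgrA bound to DNA so lower polarization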
Numbers without * were called inactive. The full list was thinned out, with hits kept by preference.

SMILES	MgrA-DNA mod
N#Cc1c(-c2ccccc2)cc(-c2ccco2)c(C#N)c1N	9
Cc1ccc2c(c1C)NC(C(=O)O)C1CC=CC21 (configuration not stated)	64*
O=C(Cn1cnc2ccccc2c1=O)OC1CCCCC1	-1
COC(=O)C1=C(C)N(c2ccc(N(C)C)cc2)C(C)=C(C(=O)OC)C1c1ccccc1	-1
Cc1ccc(-c2nn(-c3ccccc3)cc2/C=C2\SC(=S)N(CCCC(=O)O)C2=O)cc1	99*
FC(F)(F)c1ccc(Cl)nc1	0
CCSCC(=O)Nc1ccc(F)cc1	6
Cc1c(C(=O)O)cc(-c2ccccc2)n1CCNC(=O)OC(C)(C)C	-2
O=C(c1ccccc1)c1ccc2nc(-c3ccco3)c(-c3ccco3)nc2c1	63*
CCOC(=O)CCc1c(CC(=O)OCC)c[nH]c1/C=N/O	61*
O=C(O)C1Nc2ccccc2C2C=CCC12 (configuration not stated)	45
N/C(=N\OC(=O)c1sc2ccccc2c1Cl)c1cccc([N+](=O)[O-])c1	2
O=C1C=C(C(F)(F)F)c2ccc(NC3CCCCC3)c3cccc1c23	56*
Cc1nc2ccccn2c1-c1ccnn1C(=O)c1ccno1	41*
CCCN1C(=O)/C(=C/c2cc(C)n(-c3ccc(Cl)cc3)c2C)NC1=S	2
CC1=NN(c2ccc(Cl)c(C(=O)O)c2)C(=O)/C1=C\c1ccc(-c2ccccc2C(=O)O)o1	3
CC(C)(C)c1cn2c3ccccc3nc2n1CCN1CCCC1	2
COc1ccc(C(=O)COC(=O)CSc2nc3ccccc3s2)cc1	-2
N#Cc1c(-c2ccco2)cc(-c2ccco2)[nH]c1=O	56*
CCOC(=O)CCc1n[nH]c(=O)[nH]c1=O	2
Cc1ccc(-c2nn(-c3ccccc3)cc2/C=C2\SC(=S)NC2=O)cc1	4
COC(=O)c1cccc2c1C(=O)c1ccccc1-2	-1
O=C(O)C=Cc1ccc(O)c(O)c1	4
CCOC(=O)Cc1cc(C)[nH]c1C(=O)OCC	-1
CCCc1ccc(C(=O)Nc2cccnc2Oc2ccc(Cl)cc2)cc1	-3
SMILES	MgrA-DNA mod
c1ccc(Cn2c3ccccc3n3ncnc23)cc1	-5
CC(C)(C)C1CCC(C(=O)OCC(=O)Nc2ccc(C(N)=O)cc2)CC1 (configuration not stated)	2
CC(=O)O[C@H]1C(=O)[C@@]2(C)[C@H](O)C[C@@H]3OC[C@]3(OC(C)=O)[C@@H]2[C@@H](OC(=O)c2ccccc2)[C@@]2(O)C[C@@H](OC(=O)[C@@H](O)[C@H](NC(=O)c3ccccc3)c3ccccc3)C(C)=C1C2(C)C	-1
CC(C)C1Nc2ccc(C(=O)O)cc2C2C=CCC21 (configuration not stated)	21
COc1cccc(NC(=S)Nc2ccc(N(C)C)cc2)c1	-2
CCSc1ccc2c3c(cccc13)C(=O)N(NCCO)C2=O	4
O=C(NCCO)c1ccc2nc(-c3ccco3)c(-c3ccco3)nc2c1	36
S=C(NCc1ccco1)Nc1ccc2nc(-c3ccccn3)c(-c3ccccn3)nc2c1	-3
CCc1ccc(-c2nn(-c3ccccc3)cc2/C=C2\SC(=S)NC2=O)cc1	1
CN1C(CC(=O)c2ccccc2)CCC[C@H]1CC(O)c1ccccc1 (some centres not stated)	-5
CCC(C)(C)C(=O)Nc1nnc(COC)s1	-1
COc1ccc(Oc2ccc(N)cn2)cc1	-1
Cc1ccc(NC(=S)Nc2ccc3nc(-c4ccco4)c(-c4ccco4)nc3c2)cc1	80*
N#CC1(C#N)[C@H](c2ccoc2)[C@@H](C(=O)Oc2ccccc2)N2c3ccccc3C=C[C@@H]21	0
Cc1cc(C)c2c(n1)sc1c(SCc3ccccc3)nc(C)nc12	2
CC(=O)NN1C(=O)c2cccc3c(N(C)C)ccc(c23)C1=O	61*
Cn1cccc1C=Nc1ccc(S(N)(=O)=O)cc1	-2
CCOC(=O)c1ccc(-c2ccc(/C=C3\C(=O)N(c4cccc(Cl)c4)N=C3C)o2)cc1	-3
Cc1ccnc(NC(=O)c2ccc3c(c2)C(=O)N(Cc2ccco2)C3=O)c1	30*
COC(=O)C1CC2(C(=O)O)CC(C(=O)O)(CC(C(=O)OC)C2=O)C1=O (configuration not stated)	-1
Cc1ccc(-c2nccnn2)cc1	0
O=C(CSC1CCCC1)Nc1ccccc1Br	-1
Cc1c(Sc2ccc(Cl)cc2)cnn1C(=O)Nc1cccc(C(F)(F)F)c1	-1
C=C(C)C1Cc2cc3ccc(=O)oc3cc2O1 (configuration not stated)	-3
COc1cc(-c2cc(C#N)on2)cc(OC)c1OC	3
SMILES	MgrA-DNA mod
N#Cc1c(-c2ccco2)cc(-c2ccccc2)[nH]c1=O	10
O=C(c1ccc2c(c1)C(=O)N(Cc1ccco1)C2=O)N1CCOCC1	-2
Nc1cc[n+](CC(O)CO)cc1 (configuration not stated)	56*
COC(=O)C1=C(C)N2[C@@H](C=C1)[C@@](C#N)(C(N)=O)[C@@H](c1ccccc1)[C@@H]2C(=O)OC	60*
CCOC(=O)c1cnn(C(=O)c2c(C)nc3ccccn23)c1N	-1
CNC(=S)Nc1ccc(C)cc1	-1
O=C(Nc1ccccc1Cl)c1ccc2c(c1)C(=O)N(Cc1ccco1)C2=O	9
c1coc(-c2nc3ccccc3nc2-c2ccco2)c1	22
C=C(C)C1Cc2cc(/C=C/C(=O)O)c(O)cc2O1 (configuration not stated)	54*
Cc1nc2ccccn2c1-c1ccnn1C(=O)c1ccc(Cl)cc1	1
CCOc1ccccc1C(=O)N(C)c1ccccc1	-1
Nc1ccc(C(O)C(O)CO)cc1 (configuration not stated)	-3
CC1=C(C(=O)OCc2ccccc2)C2(C(=O)Nc3ccccc32)C(C(=O)OCc2ccccc2)=C(N)O1 (configuration not stated)	1
CCOc1cccc(=O)c2c(C)n(-c3ccc(OC)cc3)c(C)c12	2
Cc1onc(-c2ccccc2Cl)c1C(=O)NC(C(=O)O)C(C)C (configuration not stated)	-5
Cn1c(=O)c2ccccc2n(CC(N)=O)c1=O	4
O=c1cc(C2CCN(C(=S)Nc3cccc(Cl)c3)CC2)[nH]n1-c1ccccc1	-2
O=C1c2ccccc2C(=O)c2c1cccc2-c1cccc2c1C(=O)c1ccccc1C2=O	1
O=C1c2ccccc2C(=O)c2c(NC3CCCCC3)ccc(Nc3ccc(Oc4ccccc4)cc3)c21	-3
CC1CCN(CCCNC(=O)c2ccc(/C=C3\Oc4ccccc4NC3=O)cc2)CC1	-1
COc1ccc(NC(=O)c2ccc(O)cc2)cc1	1
O=C1C=C(NC2CCCC2)CC(c2ccccc2)C1 (configuration not stated)	0
CCOc1cccc(=[O+]CC)c2c(C)oc(C)c12	63*
COc1ccc2nc3c(nc2c1)-c1cccc2cccc-3c12	-1
Nc1cccc2c1C(=O)c1ccccc1-2	53*
SMILES	MgrA-DNA mod
COc1ccc(N(C)C(=S)Nc2ccc3nc(-c4ccco4)c(-c4ccco4)nc3c2)cc1	60*
Cc1ccc(N=Cc2ccc3c(c2)OCO3)c(Br)c1	1
Cc1cc2c(N3CCC(C(=O)O)CC3)ncnc2s1	-3
O=C(NC1CCCC1)c1cc2ccccc2oc1=O	-2
OCCOc1ccccc1OCCBr	-3
CN(C)c1ccc2c3c(cccc13)C(=O)N(c1nc3ccccc3[nH]1)C2=O	10
O=C(O)c1cc(N2N=C(C(F)(F)F)/C(=C/c3ccc(-c4ccccc4)o3)C2=O)ccc1Cl	58*
COc1cc(C)c(CN)cc1C(C)C	4
COc1ccc(Cl)cc1NCC(=O)N1CCc2ccccc2C1	2

Assay outcomes: PubChem, ICCB-Longwood Screening Facility, Harvard Medical School
